# Assay outcomes as filed in PubChem.
# The list is not random: actives were taken first. Their share in the collection is about 14%.
# USP8 block – blocks human USP8 ubiquitin-rhodamine cleavage; inhibition, % at 20 µM; purified USP8, Ub-rhodamine cleavage fluorescence, 30 min; P40818; 47,000 tested, 4.2% active
# USP10 inh – inhibitors of human USP10 deubiquitinase; Q14694; purified USP10, Ub-rhodamine fluorescence, 60 min; inhibition, % at 20 µM; 47,000 tested, 1.1% active; AID 1645856
# Target sequence (Q14694 whole entry, looked up): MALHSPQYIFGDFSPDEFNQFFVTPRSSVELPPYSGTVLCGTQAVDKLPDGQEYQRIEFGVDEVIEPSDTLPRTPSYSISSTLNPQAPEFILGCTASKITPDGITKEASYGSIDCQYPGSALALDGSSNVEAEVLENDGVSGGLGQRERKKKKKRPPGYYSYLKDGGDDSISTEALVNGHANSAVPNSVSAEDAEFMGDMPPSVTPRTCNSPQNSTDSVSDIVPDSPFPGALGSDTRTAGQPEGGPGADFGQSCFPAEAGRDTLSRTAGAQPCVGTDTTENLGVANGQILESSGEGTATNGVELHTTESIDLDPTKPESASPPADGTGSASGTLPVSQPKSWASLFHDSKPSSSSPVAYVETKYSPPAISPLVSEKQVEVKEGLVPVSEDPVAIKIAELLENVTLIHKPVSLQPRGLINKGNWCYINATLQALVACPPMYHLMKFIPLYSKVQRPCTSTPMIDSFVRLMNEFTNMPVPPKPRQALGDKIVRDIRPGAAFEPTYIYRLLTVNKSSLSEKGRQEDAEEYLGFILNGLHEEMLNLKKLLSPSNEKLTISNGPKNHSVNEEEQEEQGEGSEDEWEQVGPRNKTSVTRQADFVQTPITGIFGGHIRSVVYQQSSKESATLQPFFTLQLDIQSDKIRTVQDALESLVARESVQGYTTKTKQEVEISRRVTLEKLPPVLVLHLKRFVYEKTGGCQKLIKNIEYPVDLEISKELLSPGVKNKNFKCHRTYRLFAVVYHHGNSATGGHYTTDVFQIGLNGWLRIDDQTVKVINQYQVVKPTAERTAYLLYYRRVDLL
# USP28 block – blocks human USP28 ubiquitin-rhodamine cleavage; inhibition, % at 25 µM; Q96RU2; 47,000 tested, 3% active; purified USP28, Ub-rhodamine cleavage fluorescence, 30 min
# USP30 block – human USP30 deubiquitinase inhibition; Q70CQ3; purified USP30, Ub-rhodamine cleavage fluorescence; inhibition, % at 25 µM; 47,000 tested, 5.3% active
# USP17 block – blocks human USP17 ubiquitin-rhodamine cleavage; purified USP17, Ub-rhodamine cleavage fluorescence, 3 h; 47,000 tested, 6.5% active; inhibition, % at 50 µM; A8MUK1
# A number is an active result; i = inactive; nt = no result shown. No stated cut-off is given here; in the data, active means inhibition above about 30%; inactive means the rest.
SMILES,USP8 block,USP10 inh,USP28 block,USP30 block,USP17 block
COc1cc2c(c(OC)c1OC)-c1ccc(N3CCN(C)CC3)c(=O)cc1[C@@H](NC(C)=O)CC2,i,i,i,i,i
COc1cc(OC)cc(N2C(=O)N(CC(=O)c3ccc(Br)cc3)c3ccccc3S2(=O)=O)c1,33,81,i,i,30
CC(C)(C)OC(=O)N1C[C@@H](O)[C@H](n2cnc3c(N)ncnc32)C1,i,i,i,i,i
Cc1ccccc1S(=O)(=O)NCCc1cn(C)c2ncccc12,i,i,i,i,i
COc1cc(C(=O)NC(Cc2ccccc2)c2nc3ccccc3[nH]2)cc(OC)c1OC (centres undefined),i,i,i,66.4,i
Cc1ccc(NC(=O)/C=C/c2cnn(C)c2)cc1C,i,i,i,i,i
Cc1ccc(-c2cc3nccc(C4CCCNC4)n3n2)cc1 (centres undefined),i,i,40,i,i
Cc1ccc(CC(=O)N2CCCC(Cc3nccnc3N)C2)s1 (centres undefined),i,i,i,i,i
COc1cc2c(=O)n(CCC(=O)NCC3CCCO3)c(=O)n(CC(=O)c3ccccc3)c2cc1OC (centres undefined),i,i,i,i,i
COc1ccc(NC(=O)c2nnc(C(=O)NCc3ccccc3F)s2)cc1,i,i,i,i,i
CCOc1ccc(NC(=O)CSc2nc3ncc(Br)cc3[nH]2)cc1,i,i,i,i,i
CN(C)S(=O)(=O)c1ccc(N/C=C/c2ncc(C(F)(F)F)cc2Cl)cc1,i,i,i,i,i
Cc1cnc(NC(=O)Cn2cnc3ccccc3c2=O)s1,i,i,i,i,40
Cc1ccc(S(=O)(=O)NC2CC(=O)N(c3cccc(F)c3)C2)cc1 (centres undefined),i,i,i,i,i
O=C(Nc1cc(Cl)ccc1O)c1ccc(Cn2cnc3ccccc3c2=O)cc1,i,i,i,i,45
Cc1nnc(-c2coc(S(=O)(=O)N3CCN(c4ccccc4F)CC3)c2)o1,i,i,i,39,i
COc1ccccc1NS(=O)(=O)c1ccc2oc(Nc3ccc4c(c3)CCC4)nc2c1,51,i,i,i,i
Cn1c(=O)c2c(ncn2CC(=O)NC2CCCc3ccccc32)n(C)c1=O (centres undefined),i,i,82,i,i
CC1Cc2ccccc2N1S(=O)(=O)c1cccc(C(=O)NCc2ccc3c(c2)OCO3)c1 (centres undefined),39,i,i,i,i
O=C(Nc1ccc(F)cc1F)c1cc2n(n1)CCCC2,i,i,i,i,nt
CC(C)CCN1C(=O)C2C(C(=O)Nc3ccc(F)cc3)C3(C)C=CC2(O3)C1C(=O)NC1CCCCC1 (centres undefined),i,i,i,36.3,i
CC(C)n1c(=O)[nH]c2c(C(=O)N3CCCCC3)snc2c1=O,i,i,i,38.2,i
CC(C)(C)c1cc2nc3c(c(=O)n2[nH]1)CN(Cc1ccc(Br)s1)CC3,40,i,i,i,i
Cc1nn(-c2ccc(Cl)cc2)c(C)c1S(=O)(=O)N1CCN(C)CC1,i,i,i,i,i
COc1ccc(NC(=O)C2CC(=O)Nc3c(-c4ccc(Cl)cc4)cnn32)c(OC)c1 (centres undefined),i,i,i,i,60
SMILES,USP8 block,USP10 inh,USP28 block,USP30 block,USP17 block
FC(F)(F)c1cc(C(F)(F)F)c2ccc(N3CCC4(CC3)OCCO4)nc2n1,i,i,i,i,30.1
COc1ccccc1NS(=O)(=O)c1ccc(C(=O)NCc2ccc(S(N)(=O)=O)cc2)cc1,i,i,i,i,i
CCC[C@H]1O[C@@H]2CC(=O)O[C@@H]2C2=C1C(=O)c1c(O)cccc1C2=O,i,i,54,i,84
CCOC(=O)N1CCN(S(=O)(=O)c2ccc(C(=O)Nc3ccccc3Oc3ccccc3)cc2)CC1,i,i,i,i,i
Cn1c(C(=O)NCCc2ccc(S(N)(=O)=O)cc2)cc2sc(Cl)cc21,i,i,41,i,i
O=C(Nc1ccccc1F)c1cc(C2CC2)on1,i,i,i,i,i
CCOC(=O)N1CCN(S(=O)(=O)c2ccc(C(=O)Nc3ccc(Br)cc3)cc2)CC1,i,i,i,i,88
O=C(Nc1c(C(=O)N2CCCCCC2)oc2ccccc12)C1CCCCC1,i,i,i,i,i
Fc1cccc(-c2cc3n(n2)C(N2CCN(c4cnccn4)CC2)=C2CCC=C2N3)c1,i,i,i,i,i
COc1ccccc1CNC(=O)c1nc(-c2cn(-c3ccccc3)nc2C)no1,i,i,i,i,i
COc1ccc(CNC(=O)[C@H](CCSC)NC(=O)N2CCn3c2nc2ccccc23)cc1,i,i,i,44,i
Clc1ccc(C2=Nc3cc(Cl)ccc3OC2)cc1,56,i,i,i,i
COc1ccc(CCNC(=O)[C@H](CCSC)NC(=O)N2CCn3c2nc2ccccc23)cc1OC,i,i,i,75,35
CCC(=O)Nc1nc2cc(NS(=O)(=O)c3ccccc3C)ccc2s1,i,i,i,i,i
c1ccc(-c2cc(N3CCC4(CC3)OCCO4)nc(-c3ccncc3)n2)cc1,i,i,i,i,nt
Cn1c(N)c(C(=O)COc2ccc([N+](=O)[O-])cc2Cl)c(=O)n(C)c1=O,i,i,i,i,i
O=C(CNC1CCCc2ccccc21)Nc1ccc2c(c1)OC(F)(F)O2 (centres undefined),i,i,i,i,i
CCOC(=O)C1CCN(C(=O)CN2C(=O)c3ccccc3C2c2c(C)[nH]c3ccccc23)CC1 (centres undefined),i,i,i,i,i
O=C(NCc1ccco1)c1ccc(Cn2c(=O)c3sccc3n(Cc3cc(=O)n4ccccc4n3)c2=O)cc1,68,i,50,40,70
Cc1ccc(NC(=O)c2cc3c(s2)-c2ccccc2OC3)c(Cl)c1,i,i,i,41,i
CCc1nnc(-c2ccc(=O)n(CC(=O)N3CCN(c4ccccc4F)CC3)c2)o1,i,i,i,i,i
COc1cc(COc2ccc3c(C)c(CC(=O)N4CC[C@@]5(O)CCCC[C@H]5C4)c(=O)oc3c2C)cc(OC)c1OC,i,i,i,50.2,48.2
COc1ccc(CCNC(=O)Cn2cnc3cc([N+](=O)[O-])ccc3c2=O)cc1,i,i,i,i,nt
COc1ccc2cc3c(nc2c1)N(C(=O)C1CC1)CC3,i,i,i,i,i
COc1ccc(S(=O)(=O)N2CCc3nc4ccccc4n3CC2)cc1,i,i,i,54,57
COCCCN1CC(=O)N2Cc3[nH]c4ccccc4c3C[C@@H]2C1=O,i,i,i,i,nt
